Test results as given in PubChem BioAssay AID743279 (National Center for Advancing Translational Sciences (NCATS), 2014).
About 17,000 (4.7%) of roughly 360,000 compounds were called active. Another 5% or so got no clear call; they are omitted. Shown is part of a subset that was picked to be rich in actives. Unmarked numbers belong to inactive results. No stated cut-off is given here; in the data, active means activity change below about -50%; inconclusive means mostly about -30% to -49%; inactive means weaker than that.

Experiment: qHTS for Inhibitors of Inflammasome Signaling: IL-1-beta AlphaLISA Primary Screen
Conditions: THP-1 LPS/ATP IL-1B secretion, 16 h; at 57.5 µM, stronger effect = lower value
Method in brief: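 Secreted IL-1B measured by AlphaLISA bead assay after 16 h compound exposure of THP-1 cells; compounds (final up to 57.5 uM) added 1 h before LPS (250 ng/mL) and ATP (1.25 mM) stimulation; lower signal means less secretion.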
On the % scale 0 is the no-effect control and ±100 the full control effect.

| Compound | activity change |
| --- | --- |
| O=C(CN1CCCCC1)N1c2ccccc2Sc2ccc(C(F)(F)F)cc21 | -13.4% |
| Cc1ccc(NC(=O)CN2CCc3ccccc3C2)cc1 | 7.54% |
| CC(=O)N1C[C@@H](CO)[C@@H](N(C)C(=O)c2ccco2)C[C@H]1c1ccccc1 | 11.5% |
| CN(c1ccc(O)cc1)c1nc(-c2cccnc2)cs1 | 40.3% |
| COCCNC(=O)CSc1nc(N)c(NC(=O)c2ccco2)c(=O)[nH]1 | 0.73% |
| COc1ccc(N(C)C(=O)CCS(=O)(=O)c2cccc3nsnc23)cc1 | -11.5% |
| CCN(C(=O)CN1CCN(Cc2ccccc2)CC1)c1c(N)n(Cc2ccccc2)c(=O)[nH]c1=O | 27.8% |
| O=C(/C=C/NNC(=O)c1cccc(Br)c1)c1ccccc1 | -15.9% |
| CC(C)CN1C(=O)CN(S(C)(=O)=O)CC1(C)C(=O)NCc1ccccc1 (configuration not stated) | 37.5% |
| Cc1ccc(-c2ccc(CN3C(C(C)C)C(=O)N(Cc4cn(CCC5OCCCO5)nn4)CCS3(=O)=O)cc2)cc1 (configuration not stated) | 13% |
| O=C1NC(c2ccccc2)Cc2ccncc21 (configuration not stated) | -2.81% |
| Cc1cccc2cc(CN(Cc3ccc4c(c3)OCO4)Cc3nnnn3C3CCCC3)c(=O)[nH]c12 | -54.8% (active) |
| CC(C)Nc1ncnc2c1ncn2[C@H]1CN(Cc2ccncc2)C[C@@H](CO)O1 | 22.2% |
| O=C(Nc1cccnc1)c1cc([N+](=O)[O-])ccc1Cl | 0% |
| Cc1cc(-c2n[nH]c(=S)n2/N=C/C(Br)=C/c2ccccc2)n[nH]1 | -103% (active) |
| CCOc1cccc(/C=C/c2ccc3ccccc3n2)c1OC(C)=O | -92% (active) |
| COc1ccc(/C=C/C2=CC(C)(C)NC(=S)N2)c(OC)c1 | -87.3% (active) |
| C[C@@H]1CN([C@@H](C)CO)C(=O)CCCn2nncc2CO[C@@H]1CN(C)S(=O)(=O)c1ccc(-c2ccccc2)cc1 | -3.91% |
| O=C(c1ccc2nc(N3CCOCC3)sc2c1)N1CCN(c2ccc(Cl)cc2)CC1 | 1.67% |

| Compound | activity change |
| --- | --- |
| CC(=O)N1CC(C)c2scc(C)[n+]2-c2ccccc21 (configuration not stated) | -71.4% (active) |
| CC(=O)N(O)CCCCCNC(=O)CCC(=O)N(O)CCCCCNC(=O)CCC(=O)N(O)CCCCCNC(=O)CCC(=O)O | 21.7% |
| CCn1c2ccccc2c2cc(NC(=O)CNC)ccc21 | -85.6% (active) |
| O=C(O)CC1(CC(=O)Nc2cccc(C(F)(F)F)c2)CCCC1 | 16.7% |
| Cc1ccc(C(NC(=O)C2CCN(CCOc3ccc(Cl)cc3Cl)CC2)c2ccccn2)cc1 (configuration not stated) | -68.4% (active) |
| CC(C)C(C)(C#N)NC(=O)CSc1nc2scc(-c3ccccc3)c2c(=O)[nH]1 (configuration not stated) | 18.7% |
| CC1(C(=O)NCc2cccc3ccccc23)CCN1Cc1ccc(-c2ccccc2)o1 (configuration not stated) | -22.3% |
| O=C(Nc1cccc(S(=O)(=O)Nc2ccc(Cl)cc2)c1)c1ccc2c(c1)OCCO2 | -81.3% (active) |
| CC1=C(C(=O)OCc2ccccc2)C(c2ccc(C(F)(F)F)cc2)NC(=O)N1CCCCCC(=O)O (configuration not stated) | 5.05% |
| CC(=O)N1c2ccc(S(=O)(=O)N3CCCC(C(=O)NCc4ccc(Cl)cc4)C3)cc2CC1C (configuration not stated) | -22.7% |
| O=C(/C=C/c1ccc2c(c1)OCCO2)c1ccc(O)cc1 | -103% (active) |
| CCN1/C(=C/C(=S)Nc2ccccc2)Sc2ccccc21 | -101% (active) |
| CCn1ccnc1CN(C)C(=O)c1cc(COc2ccc(-n3cncn3)cc2)on1 | 21.7% |
| O=C1NC[C@@H](CCCCN2CCN(CCc3ccc(O)cc3)C(=O)C2=O)N(CC2CCCCC2)C1=O | 24.5% |
| COc1ccc(C2=NN(C(=O)CSc3nnnn3C)C(c3ccco3)C2)cc1 (configuration not stated) | -17.6% |
| O=[N+]([O-])c1cc(S(=O)(=O)NCCc2ccccn2)ccc1Cl | -65.1% (active) |
| CCOC(=O)c1c(NC(=O)c2ccc(S(=O)(=O)N(C)CC3CCCO3)cc2)sc2c1CC(C)(C)NC2(C)C (configuration not stated) | -16.8% |
| Cc1ccc(-c2c(N)nc3ncccn23)cc1 | 7.85% |
| COc1ccc(C(=O)NCC(c2ccco2)N2CCc3ccccc32)cc1OC (configuration not stated) | -0.703% |

| Compound | activity change |
| --- | --- |
| COc1ccccc1N1N=C(c2cccs2)CC1c1ccccc1 (configuration not stated) | 24% |
| CCCCN1C(=O)C(CC(=O)NC(c2ccccc2)c2ccccc2)CC(C(=O)N2CCOCC2)=C1C (configuration not stated) | 14.9% |
| c1ccc(C2c3[nH]c4ccccc4c3CCN2Cc2cccn2-c2cccnc2)nc1 (configuration not stated) | 47.2% |
| CCCCCC(=O)N1C[C@H](O)[C@@H](n2cc(COC(=O)c3ccccc3)nn2)C[C@@H]1c1ccc(C)cc1 | -14.9% |
| COc1ccc(CCN(C(=O)COc2ccccc2)c2nc(-c3ccccc3)cs2)cc1OC | -19.6% |
| CCCCn1c(N)c(N(CCOC)C(=O)c2cccc(OCc3ccccc3)c2)c(=O)[nH]c1=O | -4.76% |
| O=C(CC1SC(=Nc2ccccc2)N(Cc2ccccn2)C1=O)Nc1cccc(Cl)c1 (configuration not stated) | -60.7% (active) |
| CC(=O)C1=CCC(c2ccccc2)N(S(=O)(=O)c2ccc(C)cc2)C1 (configuration not stated) | 0% |
| C[C@H](CO)N1C[C@H](C)[C@H](CN(C)CC2CC2)Oc2ccc(NC(=O)CCN3CCOCC3)cc2C1=O | 18.8% |
| COc1ccc(C(=O)c2oc3ccc(Br)cc3c2NC(C)=O)cc1 | -26.9% |
| CCc1ccc(NC(=O)C(=O)NNC(=O)c2cccs2)cc1 | -11.1% |
| CCOc1cccc(=O)c2c(C)n(CC3CCCO3)c(C)c12 (configuration not stated) | 13.1% |
| c1ccc2cc3c(NCCN4CCOCC4)ccnc3cc2c1 | -83.2% (active) |
| CC1CCCCC12NC(=O)N(CC(=O)Nc1ccc(S(=O)(=O)Nc3ncccn3)cc1)C2=O (configuration not stated) | -5.14% |
| O=C(c1cnc(Cl)c(Cl)c1)N1CCN(S(=O)(=O)c2ccc(F)cc2)CC1 | -12.3% |
| Cc1ccc2nc(SCC(=O)N3CC(C)OC(C)C3)nc(=O)n2c1 (configuration not stated) | 13.3% |
| NS(=O)(=O)c1ccc(CCNc2nc(C(F)(F)F)nc3ccccc23)cc1 | -29.6% |
| COc1ccc(NS(=O)(=O)c2ccc(O)c(C(=O)OCC(=O)NC3CCCCC3)c2)cc1 | 40.3% |
| CCCC1C(c2ccccc2)C(C#N)(C#N)C2(C#N)CC1(N)NC2=O (configuration not stated) | 3.18% |
